Among the data in article PMC7862700, “An all-to-all approach to the identification of sequence-specific readers for epigenetic DNA modifications on cytosine” are binding signal values, retold here.

Common to all, as to assay: DAPPL (digital affinity profiling via proximity ligation, sequencing); 10 mM Tris-HCl pH 7.5, 50 mM NaCl, 1 mM DTT, 4% glycerol, room temperature, 30 min; GST-TFs on glutathione beads, 16-mer random dsDNA library, 0.1% formaldehyde crosslink after washing; high values mean tight binding
For one assay, the target named is T1, FEV (Homo sapiens, UniProt Q99581 1-238).
T1 sequence: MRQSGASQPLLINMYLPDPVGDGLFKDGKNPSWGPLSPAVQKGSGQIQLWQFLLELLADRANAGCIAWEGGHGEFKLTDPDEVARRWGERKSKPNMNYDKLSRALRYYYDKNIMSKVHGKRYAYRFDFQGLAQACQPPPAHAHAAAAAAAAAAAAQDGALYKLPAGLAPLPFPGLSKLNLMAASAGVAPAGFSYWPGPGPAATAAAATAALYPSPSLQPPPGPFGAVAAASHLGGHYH
The conditions noted are these: protein: recombinant; tags: N-terminal GST; dsDNA, one strand shown. Summed up:
(§1)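 A tag-only sample was pooled with DNA-barcoded human transcription factors that had been expressed in yeast as GST fusions and captured on glutathione beads. The pools were incubated for 30 min at room temperature with 200 nmole of a random double-stranded 16-mer DNA library in Tris/NaCl/DTT/glycerol buffer, then washed, crosslinked with 0.1% formaldehyde, proximity-ligated (BsaI/T4 ligase, 1 h, 37 °C), PCR-amplified and sequenced on an Illumina NextSeq500. Binding signal is each hexamer's read frequency for a factor divided by its frequency for the tag-only sample.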

Another assay addresses ETV5 (Homo sapiens, UniProt P41161 1-510). The conditions noted are these: protein: recombinant; tags: N-terminal GST; dsDNA, one strand shown. Summed up:
as §1

For a further assay, the target named is HSF1 (Homo sapiens, UniProt Q00613 1-529). The conditions noted are these: protein: recombinant; tags: N-terminal GST; chain copies: 3; dsDNA, one strand shown. The method in brief:
as §1

A further assay addresses T2, SPIC (Homo sapiens, UniProt Q8N5J4 1-248).
T2 sequence: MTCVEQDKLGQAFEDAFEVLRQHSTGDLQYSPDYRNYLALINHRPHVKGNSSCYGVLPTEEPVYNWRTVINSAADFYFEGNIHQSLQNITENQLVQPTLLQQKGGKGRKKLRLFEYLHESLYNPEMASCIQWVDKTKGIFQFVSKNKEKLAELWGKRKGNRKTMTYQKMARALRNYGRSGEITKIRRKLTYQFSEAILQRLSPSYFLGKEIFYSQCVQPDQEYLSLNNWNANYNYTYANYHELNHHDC
As to conditions: protein: recombinant; tags: N-terminal GST; dsDNA, one strand shown. The method in brief:
as §1

A further assay has as its target ELF4 (Homo sapiens, UniProt Q99607 1-663). The conditions noted are these: protein: recombinant; tags: N-terminal GST; dsDNA, one strand shown. The method in brief: as §1
A further assay concerns the target T3, ELK4 (Homo sapiens, UniProt P28324-2 1-405).
T3 sequence: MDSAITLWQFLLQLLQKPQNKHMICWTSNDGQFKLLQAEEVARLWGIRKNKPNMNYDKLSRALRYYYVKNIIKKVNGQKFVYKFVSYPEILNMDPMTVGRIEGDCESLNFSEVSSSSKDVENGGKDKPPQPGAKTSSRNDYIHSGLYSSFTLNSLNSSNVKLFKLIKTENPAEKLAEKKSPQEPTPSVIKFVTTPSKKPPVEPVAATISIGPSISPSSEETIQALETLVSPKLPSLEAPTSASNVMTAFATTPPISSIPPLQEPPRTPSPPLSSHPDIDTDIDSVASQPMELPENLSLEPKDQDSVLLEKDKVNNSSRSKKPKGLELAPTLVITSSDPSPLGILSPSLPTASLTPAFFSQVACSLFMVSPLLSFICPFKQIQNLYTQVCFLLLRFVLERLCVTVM
The conditions noted are these: protein: recombinant; tags: N-terminal GST; dsDNA, one strand shown. The method in brief:
as §1

In a further assay the target is T4, ETV2 (Homo sapiens, UniProt O00321 1-342).
T4 sequence: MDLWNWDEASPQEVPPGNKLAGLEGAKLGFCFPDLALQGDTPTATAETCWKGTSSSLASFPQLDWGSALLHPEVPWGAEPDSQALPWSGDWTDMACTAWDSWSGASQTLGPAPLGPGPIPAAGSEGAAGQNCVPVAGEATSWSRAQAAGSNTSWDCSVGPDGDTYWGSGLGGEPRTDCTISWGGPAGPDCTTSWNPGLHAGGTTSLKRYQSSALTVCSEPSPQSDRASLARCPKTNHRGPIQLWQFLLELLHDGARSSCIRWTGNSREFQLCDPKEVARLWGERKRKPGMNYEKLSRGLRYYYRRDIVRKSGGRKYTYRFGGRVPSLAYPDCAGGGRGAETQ
The conditions noted are these: protein: recombinant; tags: N-terminal GST; dsDNA, one strand shown. The method in brief: as §1

The next assay addresses T5, ELF3 (Homo sapiens, UniProt P78545 1-371).
T5 sequence: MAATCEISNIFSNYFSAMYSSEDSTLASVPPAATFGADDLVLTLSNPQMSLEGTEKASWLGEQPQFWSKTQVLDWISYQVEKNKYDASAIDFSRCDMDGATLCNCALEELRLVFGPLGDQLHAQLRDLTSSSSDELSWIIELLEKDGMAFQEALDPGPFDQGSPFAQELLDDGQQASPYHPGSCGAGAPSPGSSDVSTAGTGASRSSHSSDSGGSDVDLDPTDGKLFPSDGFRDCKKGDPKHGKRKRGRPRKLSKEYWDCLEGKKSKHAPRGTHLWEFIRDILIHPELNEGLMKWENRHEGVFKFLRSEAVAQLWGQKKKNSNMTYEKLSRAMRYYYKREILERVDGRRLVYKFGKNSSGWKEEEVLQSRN
The conditions noted are these: protein: recombinant; tags: N-terminal GST; dsDNA, one strand shown. The method in brief: as §1

The target in the next assay is CRX (Homo sapiens, UniProt O43186 1-299). As to conditions: protein: recombinant; tags: N-terminal GST; dsDNA, one strand shown. The method in brief: as §1
The target of the next assay is ETV1 (Homo sapiens, UniProt P50549 1-477). The conditions noted are these: protein: recombinant; tags: N-terminal GST; dsDNA, one strand shown. The method in brief: as §1
In the next assay the target is T6, ERF (Homo sapiens, UniProt P50548 1-548).
T6 sequence: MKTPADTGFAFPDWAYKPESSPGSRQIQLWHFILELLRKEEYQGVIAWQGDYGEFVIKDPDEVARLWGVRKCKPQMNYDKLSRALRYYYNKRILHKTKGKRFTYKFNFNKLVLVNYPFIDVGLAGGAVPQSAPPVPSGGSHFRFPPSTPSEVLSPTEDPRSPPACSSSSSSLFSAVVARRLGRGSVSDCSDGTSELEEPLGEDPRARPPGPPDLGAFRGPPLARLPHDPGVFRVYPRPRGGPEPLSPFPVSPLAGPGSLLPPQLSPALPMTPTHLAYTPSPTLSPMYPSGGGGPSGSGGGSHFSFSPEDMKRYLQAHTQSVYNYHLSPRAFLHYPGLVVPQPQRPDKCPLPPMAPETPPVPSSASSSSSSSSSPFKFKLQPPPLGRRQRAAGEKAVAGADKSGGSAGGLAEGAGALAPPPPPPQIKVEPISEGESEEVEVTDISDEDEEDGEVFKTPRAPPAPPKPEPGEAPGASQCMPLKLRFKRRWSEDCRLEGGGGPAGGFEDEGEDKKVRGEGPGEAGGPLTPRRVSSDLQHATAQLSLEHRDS
As to conditions: protein: recombinant; tags: N-terminal GST; dsDNA, one strand shown. The method in brief:
as §1

The target of the next assay is T7, ETV3L (Homo sapiens, UniProt Q6ZN32 1-361).
T7 sequence: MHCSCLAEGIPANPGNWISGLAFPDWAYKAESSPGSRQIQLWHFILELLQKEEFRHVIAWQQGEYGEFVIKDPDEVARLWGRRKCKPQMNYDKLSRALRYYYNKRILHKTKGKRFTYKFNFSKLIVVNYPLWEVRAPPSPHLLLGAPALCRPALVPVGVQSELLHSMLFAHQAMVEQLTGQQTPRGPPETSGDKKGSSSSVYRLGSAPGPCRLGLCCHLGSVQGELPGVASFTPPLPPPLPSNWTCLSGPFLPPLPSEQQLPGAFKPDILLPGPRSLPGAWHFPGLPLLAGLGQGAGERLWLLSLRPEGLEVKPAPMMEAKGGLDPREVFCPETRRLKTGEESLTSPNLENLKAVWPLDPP
The conditions noted are these: protein: recombinant; tags: N-terminal GST; dsDNA, one strand shown. The method in brief:
as §1

The target of another assay is T8, ETS2 (Homo sapiens, UniProt P15036 1-469).
T8 sequence: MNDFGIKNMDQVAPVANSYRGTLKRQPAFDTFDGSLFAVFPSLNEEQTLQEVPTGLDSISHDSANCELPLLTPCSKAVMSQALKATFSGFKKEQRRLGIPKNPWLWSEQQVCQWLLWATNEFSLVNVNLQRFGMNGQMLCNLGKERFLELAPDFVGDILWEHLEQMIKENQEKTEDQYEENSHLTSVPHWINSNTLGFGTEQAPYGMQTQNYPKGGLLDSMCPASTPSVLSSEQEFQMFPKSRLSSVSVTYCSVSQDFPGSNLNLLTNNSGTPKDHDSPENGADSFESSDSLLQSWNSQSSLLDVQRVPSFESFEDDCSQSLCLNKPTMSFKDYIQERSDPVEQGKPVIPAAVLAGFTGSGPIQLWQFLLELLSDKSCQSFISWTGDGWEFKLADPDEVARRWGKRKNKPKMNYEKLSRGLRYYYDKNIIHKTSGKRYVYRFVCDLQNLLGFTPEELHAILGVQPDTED
The conditions noted are these: protein: recombinant; tags: N-terminal GST; dsDNA, one strand shown. Summed up:
as §1

The target in the next assay is T9, SPDEF (Homo sapiens, UniProt O95238 1-335).
T9 sequence: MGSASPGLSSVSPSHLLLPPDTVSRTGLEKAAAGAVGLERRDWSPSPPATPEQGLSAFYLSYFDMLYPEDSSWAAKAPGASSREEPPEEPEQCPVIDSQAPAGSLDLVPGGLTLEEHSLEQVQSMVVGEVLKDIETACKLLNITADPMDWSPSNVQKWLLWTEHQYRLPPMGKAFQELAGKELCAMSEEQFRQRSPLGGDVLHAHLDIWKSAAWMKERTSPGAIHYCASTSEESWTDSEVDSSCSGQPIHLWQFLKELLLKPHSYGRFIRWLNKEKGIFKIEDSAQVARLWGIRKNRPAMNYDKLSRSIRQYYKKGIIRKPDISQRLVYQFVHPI
The conditions noted are these: protein: recombinant; tags: N-terminal GST; dsDNA, one strand shown. The method in brief:
as §1

Another assay deals with T10, ETV7 (Homo sapiens, UniProt Q9Y603 1-341).
T10 sequence: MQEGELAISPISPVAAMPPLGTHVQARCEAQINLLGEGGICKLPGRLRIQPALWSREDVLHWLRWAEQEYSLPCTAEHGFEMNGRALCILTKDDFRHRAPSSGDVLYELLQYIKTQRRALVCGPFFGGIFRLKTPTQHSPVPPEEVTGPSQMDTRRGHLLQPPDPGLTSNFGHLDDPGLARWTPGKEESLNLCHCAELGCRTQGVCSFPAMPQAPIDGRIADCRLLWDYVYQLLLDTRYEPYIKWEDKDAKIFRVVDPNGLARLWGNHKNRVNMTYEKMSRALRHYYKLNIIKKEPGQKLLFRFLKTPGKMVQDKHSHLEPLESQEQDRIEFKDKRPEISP
As to conditions: protein: recombinant; tags: N-terminal GST; dsDNA, one strand shown. The method in brief:
as §1

A further assay addresses T11, ELF5 (Homo sapiens, UniProt Q9UKW6-2 1-255).
T11 sequence: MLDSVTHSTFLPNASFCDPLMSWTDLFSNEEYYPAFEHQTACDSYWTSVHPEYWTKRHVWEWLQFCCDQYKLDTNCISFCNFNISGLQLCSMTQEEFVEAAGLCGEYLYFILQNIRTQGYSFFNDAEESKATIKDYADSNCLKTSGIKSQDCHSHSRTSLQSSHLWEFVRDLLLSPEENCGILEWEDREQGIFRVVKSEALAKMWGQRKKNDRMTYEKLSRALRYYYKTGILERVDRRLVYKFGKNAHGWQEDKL
The conditions noted are these: protein: recombinant; tags: N-terminal GST; dsDNA, one strand shown. The method in brief:
as §1

A further assay has as its target T12, ETV3 (Homo sapiens, UniProt P41162-2 1-143).
T12 sequence: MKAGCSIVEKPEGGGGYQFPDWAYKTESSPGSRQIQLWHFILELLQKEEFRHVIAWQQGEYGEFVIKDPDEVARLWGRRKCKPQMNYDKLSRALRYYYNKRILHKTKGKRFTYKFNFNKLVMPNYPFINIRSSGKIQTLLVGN
The conditions noted are these: protein: recombinant; tags: N-terminal GST; dsDNA, one strand shown. The method in brief: as §1

The next assay has as its target ETV6 (Homo sapiens, UniProt P41212 1-452). The conditions noted are these: protein: recombinant; tags: N-terminal GST; dsDNA, one strand shown. Summed up: as §1

Chain of CRX (O43186 whole entry): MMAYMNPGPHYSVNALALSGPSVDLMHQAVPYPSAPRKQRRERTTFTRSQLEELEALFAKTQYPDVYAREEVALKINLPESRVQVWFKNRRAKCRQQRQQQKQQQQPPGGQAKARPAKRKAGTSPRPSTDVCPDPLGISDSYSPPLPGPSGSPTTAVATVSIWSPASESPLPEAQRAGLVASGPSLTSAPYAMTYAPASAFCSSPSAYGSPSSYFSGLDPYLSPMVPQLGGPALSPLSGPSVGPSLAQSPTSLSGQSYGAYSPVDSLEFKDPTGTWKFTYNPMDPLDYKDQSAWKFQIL
Chain of ETV5 (P41161 whole entry): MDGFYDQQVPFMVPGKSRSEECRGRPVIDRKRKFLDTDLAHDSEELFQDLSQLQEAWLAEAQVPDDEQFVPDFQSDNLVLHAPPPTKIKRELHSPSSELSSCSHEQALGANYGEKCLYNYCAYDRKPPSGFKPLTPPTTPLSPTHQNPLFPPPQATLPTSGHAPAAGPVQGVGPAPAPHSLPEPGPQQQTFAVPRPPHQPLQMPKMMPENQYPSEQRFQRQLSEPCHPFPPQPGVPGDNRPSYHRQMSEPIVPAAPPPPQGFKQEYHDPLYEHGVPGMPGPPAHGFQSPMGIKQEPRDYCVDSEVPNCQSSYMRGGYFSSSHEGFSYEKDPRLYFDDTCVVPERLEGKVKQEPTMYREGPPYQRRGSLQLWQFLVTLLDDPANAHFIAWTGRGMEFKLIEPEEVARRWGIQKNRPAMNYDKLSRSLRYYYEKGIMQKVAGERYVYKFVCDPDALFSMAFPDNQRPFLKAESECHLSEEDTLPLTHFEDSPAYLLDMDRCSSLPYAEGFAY
Chain of ETV1 (P50549 whole entry): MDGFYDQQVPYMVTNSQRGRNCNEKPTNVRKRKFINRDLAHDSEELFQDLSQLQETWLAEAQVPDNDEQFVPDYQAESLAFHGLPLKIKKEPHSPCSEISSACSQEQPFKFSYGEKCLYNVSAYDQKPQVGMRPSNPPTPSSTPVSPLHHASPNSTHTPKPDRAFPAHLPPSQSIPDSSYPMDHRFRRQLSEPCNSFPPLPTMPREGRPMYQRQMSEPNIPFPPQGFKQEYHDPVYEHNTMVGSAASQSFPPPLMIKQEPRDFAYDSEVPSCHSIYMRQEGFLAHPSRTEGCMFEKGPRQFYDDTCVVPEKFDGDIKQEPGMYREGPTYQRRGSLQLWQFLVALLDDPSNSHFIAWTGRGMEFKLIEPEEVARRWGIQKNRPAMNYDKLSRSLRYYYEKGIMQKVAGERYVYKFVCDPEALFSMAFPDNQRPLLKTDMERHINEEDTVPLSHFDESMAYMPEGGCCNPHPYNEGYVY
Chain of ETV6 (P41212 whole entry): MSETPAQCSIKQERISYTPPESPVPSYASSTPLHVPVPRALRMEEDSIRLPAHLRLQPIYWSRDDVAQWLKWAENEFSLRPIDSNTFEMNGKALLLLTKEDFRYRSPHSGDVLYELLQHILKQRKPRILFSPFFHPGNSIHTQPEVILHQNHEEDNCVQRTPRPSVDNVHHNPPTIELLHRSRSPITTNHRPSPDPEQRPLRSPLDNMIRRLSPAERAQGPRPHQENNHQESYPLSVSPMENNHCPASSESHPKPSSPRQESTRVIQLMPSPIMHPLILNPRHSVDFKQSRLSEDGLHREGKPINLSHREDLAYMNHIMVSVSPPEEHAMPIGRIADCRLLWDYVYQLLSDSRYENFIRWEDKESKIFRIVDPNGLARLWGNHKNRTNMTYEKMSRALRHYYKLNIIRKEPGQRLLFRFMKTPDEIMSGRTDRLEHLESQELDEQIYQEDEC
Chain of ELF4 (Q99607 whole entry): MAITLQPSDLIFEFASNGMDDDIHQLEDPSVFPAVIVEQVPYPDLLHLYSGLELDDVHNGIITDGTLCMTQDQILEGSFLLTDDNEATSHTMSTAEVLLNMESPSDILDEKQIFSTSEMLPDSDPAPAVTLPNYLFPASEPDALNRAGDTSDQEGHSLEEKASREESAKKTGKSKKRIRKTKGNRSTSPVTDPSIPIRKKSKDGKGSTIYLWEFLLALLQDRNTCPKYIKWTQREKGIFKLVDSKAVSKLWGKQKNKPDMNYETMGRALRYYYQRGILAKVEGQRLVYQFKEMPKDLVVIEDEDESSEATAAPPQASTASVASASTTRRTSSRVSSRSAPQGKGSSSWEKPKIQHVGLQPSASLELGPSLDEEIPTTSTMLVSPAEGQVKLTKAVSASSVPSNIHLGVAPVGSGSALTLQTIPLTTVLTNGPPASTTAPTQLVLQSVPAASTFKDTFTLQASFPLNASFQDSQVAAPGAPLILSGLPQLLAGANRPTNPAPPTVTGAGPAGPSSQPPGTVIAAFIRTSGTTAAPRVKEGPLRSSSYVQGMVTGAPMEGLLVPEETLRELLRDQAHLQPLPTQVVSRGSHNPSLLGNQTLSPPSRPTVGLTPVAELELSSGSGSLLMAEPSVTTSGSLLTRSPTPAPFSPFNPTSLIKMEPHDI
Chain of HSF1 (Q00613 whole entry): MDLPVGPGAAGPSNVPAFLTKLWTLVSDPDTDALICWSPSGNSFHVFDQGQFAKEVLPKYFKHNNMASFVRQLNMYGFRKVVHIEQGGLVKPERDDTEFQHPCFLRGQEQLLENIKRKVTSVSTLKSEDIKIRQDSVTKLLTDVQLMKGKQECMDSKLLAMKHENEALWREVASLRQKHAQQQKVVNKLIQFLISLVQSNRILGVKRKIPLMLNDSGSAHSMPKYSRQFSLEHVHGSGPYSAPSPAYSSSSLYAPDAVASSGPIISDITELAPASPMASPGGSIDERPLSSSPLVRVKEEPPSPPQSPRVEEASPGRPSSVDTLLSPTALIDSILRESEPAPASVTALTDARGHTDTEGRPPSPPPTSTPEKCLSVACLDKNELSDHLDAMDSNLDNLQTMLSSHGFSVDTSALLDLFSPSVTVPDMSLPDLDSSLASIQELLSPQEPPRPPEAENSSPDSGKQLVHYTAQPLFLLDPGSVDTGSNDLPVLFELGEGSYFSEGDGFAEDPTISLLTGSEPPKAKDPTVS

On to ATTACA, for which the binding signal was 1.06 fold enrichment (6-mer frequency, TF over GST control) with FEV; 1.07 fold enrichment (6-mer frequency, TF over GST control) in the assay with ETV5; 1.4 fold enrichment (6-mer frequency, TF over GST control) in the assay with HSF1; 1.15 fold enrichment (6-mer frequency, TF over GST control) with SPIC; 1.16 fold enrichment (6-mer frequency, TF over GST control) with ELF4; 1.2 fold enrichment (6-mer frequency, TF over GST control) in the assay with ELK4. For the same sequence, the binding signal is 1.14 fold enrichment (6-mer frequency, TF over GST control) with ETV2; 1.16 fold enrichment (6-mer frequency, TF over GST control) in the assay with ELF3; 1.86 fold enrichment (6-mer frequency, TF over GST control) with CRX; 1.17 fold enrichment (6-mer frequency, TF over GST control) in the assay with ETV1; 1.16 fold enrichment (6-mer frequency, TF over GST control) with ERF; 1.1 fold enrichment (6-mer frequency, TF over GST control) with ETV3L. For the same sequence, the binding signal with ETS2 is 1.11 fold enrichment (6-mer frequency, TF over GST control); in the assay with SPDEF, 1.18 fold enrichment (6-mer frequency, TF over GST control); in the assay with ETV7, 1.08 fold enrichment (6-mer frequency, TF over GST control); with ELF5, 1.08 fold enrichment (6-mer frequency, TF over GST control); with ETV3, 1.04 fold enrichment (6-mer frequency, TF over GST control); in the assay with ETV6 it was 1.15 fold enrichment (6-mer frequency, TF over GST control).
